Among the data in ChEMBL document CHEMBL1961873, “Compounds: GSK PKIS; Assays: Nanosyn kinase panel” (2012) are inhibition values, retold here.

Structures are written as SMILES.
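Further: reported value is a mean MARK4 inhibition at 1 µM, taken from the GSK PKIS screening set.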

The test deals with T1, MAP/microtubule affinity-regulating kinase 4 (Homo sapiens) (UniProt Q96L34).
T1 sequence (whole entry): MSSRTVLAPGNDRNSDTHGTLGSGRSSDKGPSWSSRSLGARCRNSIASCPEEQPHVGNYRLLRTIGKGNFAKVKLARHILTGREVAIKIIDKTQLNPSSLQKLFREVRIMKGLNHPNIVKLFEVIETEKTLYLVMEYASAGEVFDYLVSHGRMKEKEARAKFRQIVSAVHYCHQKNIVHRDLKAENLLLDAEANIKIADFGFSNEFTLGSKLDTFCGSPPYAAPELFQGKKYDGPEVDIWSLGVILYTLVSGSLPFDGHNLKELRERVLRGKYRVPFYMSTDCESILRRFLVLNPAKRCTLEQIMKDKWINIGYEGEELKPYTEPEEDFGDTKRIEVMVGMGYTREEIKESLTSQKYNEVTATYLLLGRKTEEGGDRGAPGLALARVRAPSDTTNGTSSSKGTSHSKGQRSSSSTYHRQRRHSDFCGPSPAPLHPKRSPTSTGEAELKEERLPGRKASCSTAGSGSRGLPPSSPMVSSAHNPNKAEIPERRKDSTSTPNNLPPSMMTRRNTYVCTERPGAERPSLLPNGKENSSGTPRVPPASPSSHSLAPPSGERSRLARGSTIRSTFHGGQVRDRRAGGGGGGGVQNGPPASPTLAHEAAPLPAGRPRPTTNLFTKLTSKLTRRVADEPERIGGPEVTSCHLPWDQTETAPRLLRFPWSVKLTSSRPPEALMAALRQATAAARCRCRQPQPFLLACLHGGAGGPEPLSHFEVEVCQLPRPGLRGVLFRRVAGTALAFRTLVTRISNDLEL
To be noted: at 1 µM.
Turning to `FC(F)(F)CNc1nccc(-c2cnn3ncccc23)n1`, the inhibition is 0.89%. Turning to `CCOc1ccc2c(-c3ccnc(Nc4cc(OC)cc(C(F)(F)F)c4)n3)cnn2n1`, the inhibition stood at 2.36%. For the molecule `CCS(=O)(=O)c1ccc(OC)c(Nc2ncc(-c3cccc(C(C)=O)c3)o2)c1`, the inhibition was found to be 1.52%.

As to `CS(=O)(=O)CCNCc1ccoc1-c1ccc2ncnc(Nc3ccc(OCc4ccccc4)cc3)c2c1`, the inhibition is -0.4%.

For `NS(=O)(=O)c1cccc(N/C=C2\C(=O)Nc3ccccc32)c1`, the inhibition worked out at 15.5%. In the case of `CCn1c(-c2nonc2N)nc2cncc(C(=O)NCCNC)c21`, the inhibition was 7.71%. The figure for `CS(=O)(=O)CCNCc1ccc(-c2ccc3ncnc(Nc4ccc(OCc5cccc(C(F)(F)F)c5)cc4)c3c2)o1` is 2.54%.

For the molecule `COc1cc(N2CCN(C(C)C)CC2)ccc1Nc1nc(Nc2cccc(F)c2C(=O)O)c2cc[nH]c2n1`, the inhibition turned out to be 5.09%. On to `O=C(O[C@H]1CN[C@H](C#Cc2cc3ncnc(Nc4ccc5c(cnn5Cc5ccccc5)c4)c3s2)C1)N1CCOCC1`, for which the inhibition was found to be 2.44%.

Consider `CS(=O)(=O)Nc1ccc(-c2cc(-c3ccccc3)cc(C(N)=O)c2N)cc1`, for which the inhibition was determined as 0.98%. `CCS(=O)(=O)c1ccc(OC)c(Nc2ncc(-c3cccc(F)c3)o2)c1`: the inhibition was 2.65%. On to `O=C1Nc2ccccc2/C1=C1\CCc2cc(O)ccc21`, for which the inhibition turned out to be 33.1%. As to `Cc1ccc(-c2cc3c(NC(=O)C4CC4)ncnc3o2)cc1`, the inhibition was 3.33%.

As for `CS(=O)(=O)Nc1ccc(-c2ccc3c(NC(=O)C4CC4)n[nH]c3c2)cc1`, the inhibition was found to be 2.82%. Take `Cn1c(-c2nonc2N)nc2cnccc21`: the inhibition is 3.94%.

Regarding `COc1cccc(-n2ncc3c(N/N=C/c4ccc(C(=O)NCCN(C)C)cc4)ncnc32)c1`, the inhibition came to 16.8%.
